# Many of the other results were omitted from the sample, so the strongest signals are more common in it than they were.
# Experiments:
# Test in all cases: glycan array binding signal (z-score within array); higher = stronger binding
# Conditions in all cases: glycan notation: IUPAC condensed, linker removed
# [1] = target: Fuc(a1-2)[Gal(a1-3)]Gal(b1-4)GlcNAc(b1-3)GalNAc
# In short: (§1)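 The Consortium for Functional Glycomics database supplied 3228 glycan arrays, of which those lacking an available protein sequence were dropped. The binding signal, a within-array Z-score, was averaged across arrays of the same protein sequence and across linkers. Negative scores can be read as non-binding.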
# [2] = target: Gal(a1-3)Gal(b1-3)GlcNAc(b1-3)GalNAc
# In short: as §1
# Gal(a1-4)Gal(b1-4)Glc = target: Gal(a1-4)Gal(b1-4)Glc
# In short: as §1
# Gal(a1-6)Glc = target: Gal(a1-6)Glc
# In short: as §1
# [3] = target: Gal(b1-3)GlcNAc(a1-6)Gal(b1-4)GlcNAc
# In short: as §1
# [4] = target: Gal(b1-3)GlcNAc(b1-2)Man(a1-3)[Gal(b1-3)GlcNAc(b1-2)Man(a1-6)]Man(b1-4)GlcNAc(b1-4)GlcNAc
# In short: as §1
# [5] = target: Gal(b1-3)GlcNAc(b1-3)GalNAc
# In short: as §1
# [6] = target: Gal(b1-3)[Fuc(a1-4)]GlcNAc(b1-3)Gal(b1-4)[Fuc(a1-3)]GlcNAc
# In short: as §1
# [7] = target: Gal(b1-3)[GlcNAc(b1-6)]GalNAc
# In short: as §1
# [8] = target: Gal(b1-4)GlcNAc(b1-2)Man(a1-3)Man(b1-4)GlcNAc(b1-4)GlcNAc
# In short: as §1
# [9] = target: Gal(b1-4)GlcNAc(b1-2)Man(a1-3)[Gal(b1-4)GlcNAc(b1-2)Man(a1-6)]Man(b1-4)GlcNAc(b1-4)GlcNAc
# In short: as §1
# [10] = target: Gal(b1-4)GlcNAc(b1-2)Man(a1-3)[Gal(b1-4)GlcNAc(b1-2)Man(a1-6)]Man(b1-4)GlcNAc(b1-4)[Fuc(a1-6)]GlcNAc
# In short: as §1
# [11] = target: Gal(b1-4)GlcNAc(b1-2)Man(a1-3)[Gal(b1-4)GlcNAc(b1-2)][GlcNAc(b1-4)]Man(b1-4)GlcNAc(b1-4)GlcNAc
# In short: as §1
# [12] = target: Gal(b1-4)GlcNAc(b1-2)Man(a1-3)[GlcNAc(b1-2)Man(a1-6)]Man(b1-4)GlcNAc(b1-4)GlcNAc
# In short: as §1
# [13] = target: Gal(b1-4)GlcNAc(b1-2)Man(a1-3)[Man(a1-6)]Man(b1-4)GlcNAc(b1-4)GlcNAc
# In short: as §1
# Gal3S6S(b1-4)GlcNAc6S = target: Gal3S6S(b1-4)GlcNAc6S
# In short: as §1
# Gal6S(b1-4)GlcNAc = target: Gal6S(b1-4)GlcNAc
# In short: as §1
# GalNAc(b1-6)GalNAc = target: GalNAc(b1-6)GalNAc
# In short: as §1
# Glc(a1-6)Glc(a1-6)Glc = target: Glc(a1-6)Glc(a1-6)Glc
# In short: as §1
# GlcA(b1-3)Gal = target: GlcA(b1-3)Gal
# In short: as §1
# GlcNAc(b1-3)Gal = target: GlcNAc(b1-3)Gal
# In short: as §1
# GlcNAc(b1-4)GlcNAc = target: GlcNAc(b1-4)GlcNAc
# In short: as §1
# [14] = target: GlcNAc6S(b1-3)Gal(b1-4)GlcNAc
# In short: as §1
# [15] = target: Man(a1-2)Man(a1-2)Man(a1-6)[Man(a1-3)]Man
# In short: as §1
# [16] = target: Man(a1-2)Man(a1-3)[Man(a1-2)Man(a1-6)]Man(a1-6)[Man(a1-2)Man(a1-2)Man(a1-3)]Man
# In short: as §1
# Man(b1-4)GlcNAc = target: Man(b1-4)GlcNAc
# In short: as §1
# Neu5Ac(a2-3)GalNAc = target: Neu5Ac(a2-3)GalNAc
# In short: as §1
# [17] = target: Neu5Ac(a2-6)Gal(b1-4)GlcNAc(b1-2)Man(a1-3)[Man(a1-6)]Man(b1-4)GlcNAc(b1-4)GlcNAc
# In short: as §1
# [18] = target: Neu5Ac(a2-6)Gal(b1-4)GlcNAc(b1-2)Man(a1-6)[Gal(b1-4)GlcNAc(b1-2)Man(a1-3)]Man(b1-4)GlcNAc(b1-4)GlcNAc
# In short: as §1
# [19] = target: Neu5Ac(a2-6)Gal(b1-4)GlcNAc(b1-2)Man(a1-6)[GlcNAc(b1-2)Man(a1-3)]Man(b1-4)GlcNAc(b1-4)GlcNAc
# In short: as §1
# [20] = target: Neu5Ac(a2-6)GlcNAc(b1-4)GlcNAc(b1-4)GlcNAc
# In short: as §1
# Neu5Ac(a2-8)Neu5Ac = target: Neu5Ac(a2-8)Neu5Ac
# In short: as §1
binder,measurement,setting,value
"ASAL (Allium sativum), P83886 (protein) MGRTTSSPKAMMRIATVAAILTILASTCMARNVLTNGEGLYAGQSLDVEQYKFIMQDDCNLVLYEYSTPIWASNTGVTGKNGCRAVMQRDGNFVVYDVNGRPVWASNSVRGNGNYILVLQKDRNVVIYGSDIWSTGTYRRSVGGAVVMAMNGTVDGGSVIGPVVVNQNVTAAIRKVGTGAA",glycan array binding signal (z-score),[1],-0.201
same,glycan array binding signal (z-score),[2],-0.206
same,glycan array binding signal (z-score),Gal(a1-4)Gal(b1-4)Glc,-0.282
same,glycan array binding signal (z-score),Gal(a1-6)Glc,-0.285
same,glycan array binding signal (z-score),[3],-0.252
same,glycan array binding signal (z-score),[4],-0.113
same,glycan array binding signal (z-score),[5],-0.178
same,glycan array binding signal (z-score),[6],-0.218
same,glycan array binding signal (z-score),[7],-0.267
same,glycan array binding signal (z-score),[8],6.55
same,glycan array binding signal (z-score),[9],5.54
same,glycan array binding signal (z-score),[10],7.04
same,glycan array binding signal (z-score),[11],-0.228
same,glycan array binding signal (z-score),[12],5.91
same,glycan array binding signal (z-score),[13],7.21
same,glycan array binding signal (z-score),Gal3S6S(b1-4)GlcNAc6S,-0.238
same,glycan array binding signal (z-score),Gal6S(b1-4)GlcNAc,-0.193
same,glycan array binding signal (z-score),GalNAc(b1-6)GalNAc,-0.24
same,glycan array binding signal (z-score),Glc(a1-6)Glc(a1-6)Glc,-0.234
same,glycan array binding signal (z-score),GlcA(b1-3)Gal,5.39
same,glycan array binding signal (z-score),GlcNAc(b1-3)Gal,-0.3
same,glycan array binding signal (z-score),GlcNAc(b1-4)GlcNAc,-0.252
same,glycan array binding signal (z-score),[14],-0.065
same,glycan array binding signal (z-score),[15],2.53
same,glycan array binding signal (z-score),[16],4.09
same,glycan array binding signal (z-score),Man(b1-4)GlcNAc,-0.236
same,glycan array binding signal (z-score),Neu5Ac(a2-3)GalNAc,-0.276
same,glycan array binding signal (z-score),[17],0.085
same,glycan array binding signal (z-score),[18],4.59
same,glycan array binding signal (z-score),[19],5.01
same,glycan array binding signal (z-score),[20],-0.29
same,glycan array binding signal (z-score),Neu5Ac(a2-8)Neu5Ac,-0.25

# Source: the supplement of paper PMC8728848
